Results reported in the supplement of paper PMC10849652.
About 7,900 targets were measured; listed, in parts, are those with a hit and a random draw of the rest. About 0.6% of all pairs of compound and target were hits.

compound: c1cn2cc(-c3ccc4cn[nH]c4c3)nc(Nc3ccc(N4CCOCC4)cc3)c2n1 [entospletinib]; assay: log2 fold change, soluble protein after heating vs DMSO (PISA); higher = thermal stabilisation; K562 cells, 10 uM, 30 min; active = over 0.2 and 3.5 SD of the protein, either way, in both replicates (recomputed)
Summary of the method: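 K562 cells (2×10^6 cells/mL) were treated with 10 μM compound for 30 min, and aliquots were heated for 3 min over 48°C-58°C. Pooled aliquots were extracted in PBS with 0.5% NP-40 at 4°C, and the supernatant after 21,000xg for 90 min was measured by TMTpro 16plex LC-MS/MS with channel sums equalised. Reported thermal stability, relative to control samples and from duplicates, is a log2 fold change.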

Chain of UniProt Q15528 (Q15528 whole entry, looked up): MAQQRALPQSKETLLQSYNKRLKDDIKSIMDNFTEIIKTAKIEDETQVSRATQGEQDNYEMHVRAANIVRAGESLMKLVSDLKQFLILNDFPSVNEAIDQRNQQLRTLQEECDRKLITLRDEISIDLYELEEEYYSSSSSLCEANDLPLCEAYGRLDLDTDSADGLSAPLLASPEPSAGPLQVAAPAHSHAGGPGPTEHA
Chain of UniProt O15021 (O15021 whole entry, looked up): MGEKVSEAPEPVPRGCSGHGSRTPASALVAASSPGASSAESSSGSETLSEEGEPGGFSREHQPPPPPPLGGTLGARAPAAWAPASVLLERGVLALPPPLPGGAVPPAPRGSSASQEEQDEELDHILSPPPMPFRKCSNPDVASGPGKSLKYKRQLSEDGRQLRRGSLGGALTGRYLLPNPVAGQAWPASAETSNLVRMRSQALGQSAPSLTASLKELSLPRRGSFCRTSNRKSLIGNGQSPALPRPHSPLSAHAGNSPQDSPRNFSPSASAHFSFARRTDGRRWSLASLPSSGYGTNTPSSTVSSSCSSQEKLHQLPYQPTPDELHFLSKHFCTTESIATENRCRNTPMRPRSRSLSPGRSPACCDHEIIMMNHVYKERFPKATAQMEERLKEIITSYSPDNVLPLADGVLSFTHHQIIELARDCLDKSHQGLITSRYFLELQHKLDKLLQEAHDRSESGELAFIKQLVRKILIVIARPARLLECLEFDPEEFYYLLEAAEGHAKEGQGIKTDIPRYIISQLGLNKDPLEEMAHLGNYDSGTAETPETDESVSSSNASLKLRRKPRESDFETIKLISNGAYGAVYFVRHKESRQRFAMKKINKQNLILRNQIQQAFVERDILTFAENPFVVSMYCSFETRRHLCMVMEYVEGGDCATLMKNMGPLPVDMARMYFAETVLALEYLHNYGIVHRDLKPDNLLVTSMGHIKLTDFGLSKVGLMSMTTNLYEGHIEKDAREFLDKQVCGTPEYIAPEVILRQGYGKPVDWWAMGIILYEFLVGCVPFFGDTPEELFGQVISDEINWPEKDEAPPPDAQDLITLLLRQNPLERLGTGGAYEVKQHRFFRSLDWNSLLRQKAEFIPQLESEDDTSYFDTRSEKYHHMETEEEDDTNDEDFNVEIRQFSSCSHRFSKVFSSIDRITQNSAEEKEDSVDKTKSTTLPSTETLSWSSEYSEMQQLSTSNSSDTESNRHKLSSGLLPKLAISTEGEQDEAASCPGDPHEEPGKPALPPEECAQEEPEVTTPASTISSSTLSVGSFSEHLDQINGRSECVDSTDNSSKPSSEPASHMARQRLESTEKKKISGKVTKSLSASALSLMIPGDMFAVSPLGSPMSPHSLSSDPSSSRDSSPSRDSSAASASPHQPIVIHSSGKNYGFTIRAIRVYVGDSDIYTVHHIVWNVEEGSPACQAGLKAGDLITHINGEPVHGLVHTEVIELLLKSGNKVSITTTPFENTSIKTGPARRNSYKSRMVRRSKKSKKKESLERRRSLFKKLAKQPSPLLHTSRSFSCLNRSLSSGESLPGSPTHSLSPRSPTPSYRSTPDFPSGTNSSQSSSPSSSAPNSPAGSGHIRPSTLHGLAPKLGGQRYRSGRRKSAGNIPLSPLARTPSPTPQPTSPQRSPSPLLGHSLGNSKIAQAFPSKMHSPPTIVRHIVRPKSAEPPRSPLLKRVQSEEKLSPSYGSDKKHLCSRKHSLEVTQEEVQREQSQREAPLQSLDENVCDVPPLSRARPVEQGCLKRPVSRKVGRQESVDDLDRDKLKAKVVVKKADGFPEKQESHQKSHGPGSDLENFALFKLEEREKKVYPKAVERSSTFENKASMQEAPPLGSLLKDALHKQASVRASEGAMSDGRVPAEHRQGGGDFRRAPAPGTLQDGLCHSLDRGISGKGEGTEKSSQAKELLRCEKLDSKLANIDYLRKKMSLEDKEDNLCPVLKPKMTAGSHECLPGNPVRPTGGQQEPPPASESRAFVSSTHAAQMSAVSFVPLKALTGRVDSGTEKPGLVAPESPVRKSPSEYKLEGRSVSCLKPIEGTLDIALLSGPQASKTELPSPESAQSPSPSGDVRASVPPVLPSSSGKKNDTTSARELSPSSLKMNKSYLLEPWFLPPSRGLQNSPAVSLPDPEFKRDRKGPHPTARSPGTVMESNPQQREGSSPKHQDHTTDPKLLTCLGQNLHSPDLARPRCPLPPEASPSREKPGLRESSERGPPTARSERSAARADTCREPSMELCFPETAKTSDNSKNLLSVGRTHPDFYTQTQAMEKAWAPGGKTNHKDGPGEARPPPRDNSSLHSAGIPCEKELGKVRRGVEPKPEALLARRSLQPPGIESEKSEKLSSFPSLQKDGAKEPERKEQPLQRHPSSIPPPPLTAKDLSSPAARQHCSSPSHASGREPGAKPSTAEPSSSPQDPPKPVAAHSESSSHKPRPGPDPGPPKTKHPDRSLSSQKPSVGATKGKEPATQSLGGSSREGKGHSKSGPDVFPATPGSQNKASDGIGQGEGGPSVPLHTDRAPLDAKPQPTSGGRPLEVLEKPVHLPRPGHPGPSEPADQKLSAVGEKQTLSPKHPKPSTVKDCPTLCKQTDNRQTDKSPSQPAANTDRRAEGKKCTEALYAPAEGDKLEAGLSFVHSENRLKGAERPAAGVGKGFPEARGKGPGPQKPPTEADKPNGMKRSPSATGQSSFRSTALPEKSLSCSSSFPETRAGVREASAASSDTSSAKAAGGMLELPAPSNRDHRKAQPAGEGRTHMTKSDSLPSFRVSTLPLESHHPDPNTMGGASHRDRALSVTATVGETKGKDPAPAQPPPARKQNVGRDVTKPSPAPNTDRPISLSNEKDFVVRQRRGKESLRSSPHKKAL
Chain of UniProt Q9H6K1 (Q9H6K1 whole entry, looked up): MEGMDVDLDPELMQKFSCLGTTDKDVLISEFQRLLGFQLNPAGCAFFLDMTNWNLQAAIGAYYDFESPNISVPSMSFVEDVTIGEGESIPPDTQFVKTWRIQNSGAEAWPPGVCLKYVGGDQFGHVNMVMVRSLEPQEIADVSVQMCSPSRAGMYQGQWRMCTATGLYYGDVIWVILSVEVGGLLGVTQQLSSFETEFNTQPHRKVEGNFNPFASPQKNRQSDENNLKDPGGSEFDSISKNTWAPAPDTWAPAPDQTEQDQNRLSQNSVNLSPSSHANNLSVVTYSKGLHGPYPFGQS
Chain of UniProt Q86UD3 (Q86UD3 whole entry, looked up): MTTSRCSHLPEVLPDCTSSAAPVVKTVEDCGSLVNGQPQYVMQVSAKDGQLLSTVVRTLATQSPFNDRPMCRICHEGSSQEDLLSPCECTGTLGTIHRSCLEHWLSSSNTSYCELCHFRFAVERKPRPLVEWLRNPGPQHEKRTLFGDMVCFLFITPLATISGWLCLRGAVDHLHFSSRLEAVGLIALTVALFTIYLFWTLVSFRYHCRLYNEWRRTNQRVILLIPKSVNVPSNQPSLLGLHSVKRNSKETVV
Chain of UniProt P01130 (P01130 whole entry, looked up): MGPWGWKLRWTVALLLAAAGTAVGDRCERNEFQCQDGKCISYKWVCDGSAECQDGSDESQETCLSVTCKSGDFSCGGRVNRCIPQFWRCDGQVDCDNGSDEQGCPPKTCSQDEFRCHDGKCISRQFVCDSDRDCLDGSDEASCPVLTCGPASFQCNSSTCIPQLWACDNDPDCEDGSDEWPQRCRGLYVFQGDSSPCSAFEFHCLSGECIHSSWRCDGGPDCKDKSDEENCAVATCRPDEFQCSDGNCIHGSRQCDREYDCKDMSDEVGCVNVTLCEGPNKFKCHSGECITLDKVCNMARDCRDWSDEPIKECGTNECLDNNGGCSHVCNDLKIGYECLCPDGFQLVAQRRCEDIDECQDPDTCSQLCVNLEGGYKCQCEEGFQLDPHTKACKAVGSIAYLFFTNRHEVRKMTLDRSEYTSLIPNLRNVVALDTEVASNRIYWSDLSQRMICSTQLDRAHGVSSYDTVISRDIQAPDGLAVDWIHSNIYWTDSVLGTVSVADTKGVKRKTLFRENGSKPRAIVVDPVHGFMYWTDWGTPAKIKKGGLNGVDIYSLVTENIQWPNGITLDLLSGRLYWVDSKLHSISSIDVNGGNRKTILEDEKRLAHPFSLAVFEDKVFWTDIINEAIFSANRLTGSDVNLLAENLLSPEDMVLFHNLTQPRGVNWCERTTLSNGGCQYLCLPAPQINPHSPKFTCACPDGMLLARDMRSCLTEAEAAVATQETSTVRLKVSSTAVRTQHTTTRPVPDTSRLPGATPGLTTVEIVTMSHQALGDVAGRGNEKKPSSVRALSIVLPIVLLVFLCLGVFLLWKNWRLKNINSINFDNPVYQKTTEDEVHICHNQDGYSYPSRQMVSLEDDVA
Chain of UniProt Q8NE86 (Q8NE86 whole entry, looked up): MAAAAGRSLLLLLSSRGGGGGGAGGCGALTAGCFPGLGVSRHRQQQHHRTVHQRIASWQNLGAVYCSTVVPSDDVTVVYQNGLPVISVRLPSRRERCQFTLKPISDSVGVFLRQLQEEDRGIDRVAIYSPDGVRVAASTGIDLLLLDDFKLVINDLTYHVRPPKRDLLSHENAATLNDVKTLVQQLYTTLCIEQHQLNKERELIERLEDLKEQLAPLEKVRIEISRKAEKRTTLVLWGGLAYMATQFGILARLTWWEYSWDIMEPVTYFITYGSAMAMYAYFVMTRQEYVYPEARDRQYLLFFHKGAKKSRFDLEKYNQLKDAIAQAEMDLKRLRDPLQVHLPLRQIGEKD
Chain of UniProt Q9H0C8 (Q9H0C8 whole entry, looked up): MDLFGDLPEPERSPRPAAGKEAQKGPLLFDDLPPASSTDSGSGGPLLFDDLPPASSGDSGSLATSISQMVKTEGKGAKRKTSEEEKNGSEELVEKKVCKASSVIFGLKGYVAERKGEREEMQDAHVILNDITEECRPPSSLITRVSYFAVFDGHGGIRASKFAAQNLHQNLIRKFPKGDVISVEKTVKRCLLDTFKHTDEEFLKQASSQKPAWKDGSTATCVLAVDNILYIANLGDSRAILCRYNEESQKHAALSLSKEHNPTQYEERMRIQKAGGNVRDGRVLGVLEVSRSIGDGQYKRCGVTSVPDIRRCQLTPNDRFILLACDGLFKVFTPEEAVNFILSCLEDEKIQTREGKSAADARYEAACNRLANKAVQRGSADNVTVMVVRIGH

log2 fold change, inactive:
MAST4 (UniProt O15021) -0.052
LTN1 isoform 3 (UniProt O94822) -0.001
LDLR (UniProt P01130) -0.008
MCU (UniProt Q8NE86) 0.031
MED16 (UniProt Q9Y2X0) 0.014
ILKAP (UniProt Q9H0C8) -0.012
MARCHF3 (UniProt Q86UD3) 0.058
ILRUN (UniProt Q9H6K1) -0.004
MED22 (UniProt Q15528) -0.143
KPNA4 (UniProt O00629) -0.058
